Reference: PubChem BioAssay (EPA / NIEHS)
Results filed as inconclusive are left out. Active and inactive are the calls of the source. The calls were made as follows, unless noted: active = hit-call score of the fitted dose curve at least 0.9, where 1 is the maximum; inactive = score below 0.9.

Tests used:
[1] = ATG_M_06_TRANS: Attagene TRANS-FACTORIAL HepG2 Assay for M06 Transcription Factor (Internal Marker) (AID 2282983; active = hit-call score of the fitted dose curve at least 0.9, where 1 is the maximum;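 also: reporter transcript level by RT-PCR then capillary electrophoresis fluorescence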); details: HepG2 Attagene TRANS M06 internal marker reporter
Procedure, shortened: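 Read-out: fluorescent reporter cDNA fragments resolved by capillary electrophoresis after RT-PCR and HpaI cut. Source cells were HepG2 carrying transfected multi-reporter GAL4 constructs, dosed 24 h. Increase over DMSO control analysed.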

[2] = ATG_M_32_TRANS: Attagene TRANS-FACTORIAL HepG2 Assay for M32 Transcription Factor (Internal Marker) (AID 2282984; active = hit-call score of the fitted dose curve at least 0.9, where 1 is the maximum;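 also: transcript level of a background control reporter unit measured by RT-PCR and capillary electrophoresis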); details: HepG2 Attagene TRANS M32 internal marker reporter
Procedure, shortened: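 Cell-based TRANS-format assay in HepG2: exogenous chimeric GAL4 reporter units transiently expressed, compounds applied 24 h. Reporter mRNA detected by RT-PCR plus capillary electrophoresis; this readout is an internal background marker.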

[3] = target: Nuclear receptor subfamily 4 group A member 2 (Homo sapiens) (UniProt P43354); test: ATG_NURR1_TRANS: Attagene TRANS-FACTORIAL HepG2 Assay for human Nuclear Receptor Related Protein 1 (NURR1) (AID 2282985; active = hit-call score of the fitted dose curve at least 0.9, where 1 is the maximum); details: HepG2 Attagene TRANS reporter, mRNA readout
Sequence of Nuclear receptor subfamily 4 group A member 2 (Homo sapiens) (P43354 whole entry, looked up, the tested form may be a part): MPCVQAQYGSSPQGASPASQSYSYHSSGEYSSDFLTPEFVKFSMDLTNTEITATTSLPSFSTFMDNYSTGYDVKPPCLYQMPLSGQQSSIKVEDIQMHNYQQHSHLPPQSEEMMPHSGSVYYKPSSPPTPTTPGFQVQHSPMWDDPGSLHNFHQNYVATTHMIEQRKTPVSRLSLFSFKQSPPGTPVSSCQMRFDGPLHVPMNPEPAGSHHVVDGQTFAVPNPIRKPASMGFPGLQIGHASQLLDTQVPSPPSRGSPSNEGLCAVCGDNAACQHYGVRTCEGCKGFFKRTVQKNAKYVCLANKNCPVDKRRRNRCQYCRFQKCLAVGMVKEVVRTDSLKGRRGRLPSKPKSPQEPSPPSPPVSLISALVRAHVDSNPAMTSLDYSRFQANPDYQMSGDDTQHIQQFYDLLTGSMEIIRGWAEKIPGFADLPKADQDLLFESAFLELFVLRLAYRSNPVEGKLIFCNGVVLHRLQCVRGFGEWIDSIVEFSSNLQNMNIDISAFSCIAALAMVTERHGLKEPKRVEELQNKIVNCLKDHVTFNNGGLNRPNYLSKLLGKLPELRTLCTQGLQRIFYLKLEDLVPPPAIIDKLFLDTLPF
Procedure, shortened: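 Measures transcriptional activation by an exogenous NR-Gal4 chimera in transfected HepG2 liver cells. After 24 h, reporter RNA is reverse-transcribed, amplified and resolved by capillary electrophoresis; DMSO defines baseline.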

[4] = target: Transcriptional activator Myb (Homo sapiens) (UniProt P10242); test: ATG_Myb_CIS: Attagene CIS-FACTORIAL HepG2 Assay for human Myeloblastosis (Myb) Proto-Oncogene Transcription Factor (AID 2282986); details: HepG2 Attagene CIS-FACTORIAL Myb reporter transcription; actives raise or lower the signal
Sequence of Transcriptional activator Myb (Homo sapiens) (P10242 whole entry, looked up): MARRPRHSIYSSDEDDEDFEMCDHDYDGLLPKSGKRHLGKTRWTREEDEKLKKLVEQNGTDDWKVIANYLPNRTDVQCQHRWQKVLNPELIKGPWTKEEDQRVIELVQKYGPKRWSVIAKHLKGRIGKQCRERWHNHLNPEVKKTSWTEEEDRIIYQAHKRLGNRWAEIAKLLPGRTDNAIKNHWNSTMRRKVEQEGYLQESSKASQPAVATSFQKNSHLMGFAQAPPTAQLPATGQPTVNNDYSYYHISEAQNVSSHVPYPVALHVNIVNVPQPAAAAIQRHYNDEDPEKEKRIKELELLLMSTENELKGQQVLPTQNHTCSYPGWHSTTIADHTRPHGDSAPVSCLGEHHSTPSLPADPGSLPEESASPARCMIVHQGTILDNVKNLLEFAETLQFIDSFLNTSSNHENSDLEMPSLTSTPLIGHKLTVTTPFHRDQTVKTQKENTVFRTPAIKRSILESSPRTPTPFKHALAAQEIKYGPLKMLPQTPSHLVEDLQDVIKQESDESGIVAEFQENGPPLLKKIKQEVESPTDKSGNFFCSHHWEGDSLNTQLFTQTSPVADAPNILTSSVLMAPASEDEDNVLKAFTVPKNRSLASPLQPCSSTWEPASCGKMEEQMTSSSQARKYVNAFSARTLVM
Procedure, shortened: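 Multiplexed cis-reporter system in HepG2: transient transfection, 24 h treatment, mRNA readout by RT-PCR and capillary electrophoresis. Both increases and decreases are scored versus DMSO negative control.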

[5] = target: Nuclear respiratory factor 1 (Homo sapiens) (UniProt Q16656); test: ATG_NRF1_CIS: Attagene CIS-FACTORIAL HepG2 Assay for human Nuclear Respiratory Factor 1 (NRF1) Orphan Gene (AID 2282987); details: HepG2 NRF1 cis-element reporter, Attagene multiplex; actives raise or lower the signal
Sequence of Nuclear respiratory factor 1 (Homo sapiens) (Q16656 whole entry, looked up): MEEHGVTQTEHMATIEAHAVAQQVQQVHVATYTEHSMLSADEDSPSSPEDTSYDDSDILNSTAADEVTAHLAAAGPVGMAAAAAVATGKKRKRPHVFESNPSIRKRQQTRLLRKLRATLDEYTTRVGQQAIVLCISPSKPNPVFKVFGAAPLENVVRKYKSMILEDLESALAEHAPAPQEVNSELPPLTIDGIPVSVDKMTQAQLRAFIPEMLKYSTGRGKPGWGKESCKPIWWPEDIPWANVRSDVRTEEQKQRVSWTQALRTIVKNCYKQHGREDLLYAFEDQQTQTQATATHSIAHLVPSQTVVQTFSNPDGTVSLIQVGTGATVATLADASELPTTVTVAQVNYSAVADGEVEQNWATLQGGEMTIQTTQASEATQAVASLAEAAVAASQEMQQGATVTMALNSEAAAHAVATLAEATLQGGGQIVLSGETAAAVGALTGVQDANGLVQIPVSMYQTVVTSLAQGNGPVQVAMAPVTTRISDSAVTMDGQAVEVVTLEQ
Procedure, shortened: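 Endogenous factor activity was captured via cis-element-driven reporter transcripts in HepG2 cells. Following 24 h chemical treatment, transcripts were quantified by RT-PCR and capillary electrophoresis.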

[6] = ATG_NFI_CIS: Attagene CIS-FACTORIAL HepG2 Assay for human Nuclear Factor I (NFI) (AID 2282989); details: HepG2 cis-regulatory reporter, NFI response element transcription; actives raise or lower the signal
Procedure, shortened: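 Cells: human liver HepG2, transiently transfected with promoter-regulated reporter transcription units. Exposure 24 h. Detection: fluorescent RT-PCR products separated by capillary electrophoresis, normalised to DMSO negative control.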

[7] = target: Myc proto-oncogene protein (Homo sapiens) (UniProt P01106); test: ATG_Myc_CIS: Attagene CIS-FACTORIAL HepG2 Assay for human Myelocytomatosis (Myc) Proto-Oncogene Transcription Factor (AID 2282990); details: HepG2, Attagene cis-reporter transcription factor activity; actives raise or lower the signal
Sequence of Myc proto-oncogene protein (Homo sapiens) (P01106 whole entry, looked up): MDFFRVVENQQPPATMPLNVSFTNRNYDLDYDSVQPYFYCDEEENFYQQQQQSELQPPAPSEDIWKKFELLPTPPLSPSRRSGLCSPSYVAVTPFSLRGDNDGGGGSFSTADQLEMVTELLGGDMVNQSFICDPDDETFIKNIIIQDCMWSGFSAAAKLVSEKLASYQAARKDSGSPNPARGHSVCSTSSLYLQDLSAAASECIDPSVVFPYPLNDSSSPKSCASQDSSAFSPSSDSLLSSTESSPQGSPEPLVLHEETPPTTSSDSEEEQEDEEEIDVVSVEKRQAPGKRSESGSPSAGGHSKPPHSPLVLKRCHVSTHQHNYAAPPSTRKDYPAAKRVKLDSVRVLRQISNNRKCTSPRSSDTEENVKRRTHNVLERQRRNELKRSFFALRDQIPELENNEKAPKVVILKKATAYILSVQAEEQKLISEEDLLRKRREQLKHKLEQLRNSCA
Procedure, shortened: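 HepG2, transient MRTU transfection (cis promoters, endogenous TFs); 24 h dosing; TriZol RNA → oligo(dT) RT → PCR → 6-FAM primer extension → HpaI cut → CE. Bidirectional fit vs DMSO.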

[8] = ATG_NF_kB_CIS: Attagene CIS-FACTORIAL HepG2 Assay for human Nuclear Factor Kappa B (NF-kB) (AID 2282991); details: HepG2 Attagene cis-factorial NF-kB reporter mRNA; actives raise or lower the signal
Procedure, shortened: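 After 24 h compound incubation, transfected HepG2 cells yield total RNA; reporter cDNA is PCR-amplified, end-labelled with 6-FAM, HpaI-digested and analysed on a genetic analyser. Endogenous factor activity, DMSO-referenced bidirectional fit.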

[9] = ATG_NRF2_ARE_CIS: Attagene CIS-FACTORIAL HepG2 Assay for human Nuclear Factor Erythroid 2 Related Factor 2 (NFR2) response to Antioxidant Response Elements (ARE) (AID 2282992); details: HepG2 Attagene ARE/NRF2 reporter, transcription factor activity; actives raise or lower the signal;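 as to AC50: reporter mRNA level measured by RT-PCR and capillary electrophoresis fluorescence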
Procedure, shortened: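 Endogenous transcription factor activity in human liver HepG2 cells is tracked via a cis-element-driven reporter within a multiplexed set. mRNA induction is read by RT-PCR and capillary electrophoresis after 24 h, with DMSO as baseline.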

[10] = ATG_Oct_MLP_CIS: Attagene CIS-FACTORIAL HepG2 Assay for human Octamer-Binding Transcription Factor (Oct) (AID 2282993); details: HepG2 Attagene cis-factorial Oct reporter, mRNA; actives raise or lower the signal
Procedure, shortened: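 HepG2, transient MRTU transfection, cis promoter elements; 24 h dosing; RT-PCR/CE fluorescence read-out of reporter mRNA; fit both directions vs DMSO.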

[11] = target: human Peroxisome Proliferator-activated Receptor alpha (PPARa), PPARA (gene 5465) (UniProt Q07869); test: ATG_PPARa_TRANS: Attagene TRANS-FACTORIAL HepG2 Assay for human Peroxisome Proliferator-activated Receptor alpha (PPARa) (AID 2283001; active = hit-call score of the fitted dose curve at least 0.9, where 1 is the maximum)
Sequence of human Peroxisome Proliferator-activated Receptor alpha (PPARa), PPARA (gene 5465) (Q07869 whole entry, looked up, the tested form may be a part): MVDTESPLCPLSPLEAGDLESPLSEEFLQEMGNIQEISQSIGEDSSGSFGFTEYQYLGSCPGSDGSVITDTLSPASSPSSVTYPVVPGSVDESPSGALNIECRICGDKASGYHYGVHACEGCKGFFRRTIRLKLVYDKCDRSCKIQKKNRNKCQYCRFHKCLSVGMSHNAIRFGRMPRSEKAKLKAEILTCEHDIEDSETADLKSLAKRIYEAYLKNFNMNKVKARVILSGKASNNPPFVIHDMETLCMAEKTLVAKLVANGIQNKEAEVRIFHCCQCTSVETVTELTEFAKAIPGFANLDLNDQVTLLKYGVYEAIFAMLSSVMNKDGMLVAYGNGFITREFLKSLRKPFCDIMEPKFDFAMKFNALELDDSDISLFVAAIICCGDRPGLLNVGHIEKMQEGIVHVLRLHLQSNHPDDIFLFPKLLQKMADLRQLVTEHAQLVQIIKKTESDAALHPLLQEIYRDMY
Procedure, shortened: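 Transfected HepG2 cells treated with test chemical for 24 h. RNA isolated, reverse-transcribed with oligo(dT), PCR-amplified, FAM-labelled and HpaI-digested. Fragments sized by capillary electrophoresis; gain-of-signal fit relative to DMSO.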

[12] = target: human Retinoic Acid Receptor beta (RARb), RARB (gene 5915) (UniProt P10826); test: ATG_RARb_TRANS: Attagene TRANS-FACTORIAL HepG2 Assay for human Retinoic Acid Receptor beta (AID 2283004; active = hit-call score of the fitted dose curve at least 0.9, where 1 is the maximum)
Sequence of human Retinoic Acid Receptor beta (RARb), RARB (gene 5915) (P10826 whole entry, looked up, the tested form may be a part): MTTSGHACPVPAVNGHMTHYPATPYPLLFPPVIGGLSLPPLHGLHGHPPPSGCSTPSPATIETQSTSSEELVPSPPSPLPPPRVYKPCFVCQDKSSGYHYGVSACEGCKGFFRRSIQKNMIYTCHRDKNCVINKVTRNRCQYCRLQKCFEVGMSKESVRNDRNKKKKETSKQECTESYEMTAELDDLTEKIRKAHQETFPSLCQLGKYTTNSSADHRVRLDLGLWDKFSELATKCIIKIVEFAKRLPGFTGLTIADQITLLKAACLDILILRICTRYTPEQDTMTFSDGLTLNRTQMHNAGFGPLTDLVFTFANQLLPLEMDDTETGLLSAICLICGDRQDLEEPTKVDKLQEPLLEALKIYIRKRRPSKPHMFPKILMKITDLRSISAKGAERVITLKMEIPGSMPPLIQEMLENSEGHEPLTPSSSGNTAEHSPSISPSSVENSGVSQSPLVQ
Procedure, shortened: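 Readout is reporter mRNA induction: RNA reverse-transcribed, PCR-amplified, FAM-labelled, HpaI-cut and resolved by capillary electrophoresis. Transiently transfected HepG2 cells carrying exogenous NR–Gal4 chimeras were dosed for 24 h; activity fitted upward relative to DMSO.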

[13] = BSK_3C_TissueFactor: BioMAP Diversity Plus: 3C Assay for Tissue Factor Biomarker Activity (AID 2282997); details: BioMAP 3C HUVEC, tissue factor biomarker readout; actives raise or lower the signal
Procedure, shortened: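 HUVEC, 3C system, 24 h post-dose; Tissue Factor by ELISA; bidirectional fit vs DMSO baseline.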

[14] = BSK_3C_uPAR: BioMAP Diversity Plus: 3C Assay for Urokinase-type plasminogen activator receptor (uPAR) Biomarker Activity (AID 2282998); details: BioMAP 3C HUVEC, uPAR biomarker ELISA; actives raise or lower the signal
Procedure, shortened: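 A multiplexed primary-cell system built on human umbilical vein endothelium was used, with chemical present for 24 h before reading. Cell-surface uPAR was detected by ELISA; signal change in either direction counted against DMSO.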

[15] = read-out: Intercellular Adhesion Molecule 1 (ICAM1), ICAM1 (gene 3383); test: BSK_3C_ICAM1: BioMAP Diversity Plus: 3C Assay for Intercellular Adhesion Molecule 1 (ICAM1) Biomarker Activity (AID 2283003); details: primary human endothelial cells (HUVEC); actives raise or lower the signal
Procedure, shortened: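 ELISA read-out of ICAM-1; HUVEC (primary human), 3C system, 24 h post-dosing; bidirectional fit vs DMSO baseline.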

[16] = target: Cellular tumor antigen p53 (Homo sapiens) (UniProt P04637); test: ATG_p53_CIS: Attagene CIS-FACTORIAL HepG2 Assay for human p53 Transcription Factor (AID 2282994); details: HepG2 p53 cis-element reporter, Attagene mRNA; actives raise or lower the signal
Sequence of Cellular tumor antigen p53 (Homo sapiens) (P04637 whole entry, looked up, the tested form may be a part): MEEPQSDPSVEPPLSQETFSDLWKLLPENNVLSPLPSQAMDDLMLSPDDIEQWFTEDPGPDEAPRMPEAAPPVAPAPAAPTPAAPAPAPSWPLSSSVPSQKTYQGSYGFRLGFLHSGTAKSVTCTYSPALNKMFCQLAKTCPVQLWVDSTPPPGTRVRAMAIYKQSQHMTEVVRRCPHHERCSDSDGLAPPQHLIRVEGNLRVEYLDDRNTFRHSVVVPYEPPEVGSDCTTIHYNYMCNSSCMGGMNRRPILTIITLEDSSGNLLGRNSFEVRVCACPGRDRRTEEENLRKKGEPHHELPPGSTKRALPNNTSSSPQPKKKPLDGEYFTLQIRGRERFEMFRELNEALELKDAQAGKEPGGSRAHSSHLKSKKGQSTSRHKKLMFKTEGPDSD
Procedure, shortened: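 Steps: transfect HepG2 with multiplexed cis reporter constructs; dose chemicals 24 h; extract RNA, reverse-transcribe, PCR-amplify reporter sequences; FAM-label, HpaI-digest, resolve fragments by CE. Activity fitted both directions relative to DMSO.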

[17] = target: human Peroxisome Proliferator-activated Receptor delta (PPARd), PPARD (gene 5467) (UniProt Q03181); test: ATG_PPARd_TRANS: Attagene TRANS-FACTORIAL HepG2 Assay for human Peroxisome Proliferator-activated Receptor delta (PPARd) (AID 2283002; active = hit-call score of the fitted dose curve at least 0.9, where 1 is the maximum)
Sequence of human Peroxisome Proliferator-activated Receptor delta (PPARd), PPARD (gene 5467) (Q03181 whole entry, looked up, the tested form may be a part): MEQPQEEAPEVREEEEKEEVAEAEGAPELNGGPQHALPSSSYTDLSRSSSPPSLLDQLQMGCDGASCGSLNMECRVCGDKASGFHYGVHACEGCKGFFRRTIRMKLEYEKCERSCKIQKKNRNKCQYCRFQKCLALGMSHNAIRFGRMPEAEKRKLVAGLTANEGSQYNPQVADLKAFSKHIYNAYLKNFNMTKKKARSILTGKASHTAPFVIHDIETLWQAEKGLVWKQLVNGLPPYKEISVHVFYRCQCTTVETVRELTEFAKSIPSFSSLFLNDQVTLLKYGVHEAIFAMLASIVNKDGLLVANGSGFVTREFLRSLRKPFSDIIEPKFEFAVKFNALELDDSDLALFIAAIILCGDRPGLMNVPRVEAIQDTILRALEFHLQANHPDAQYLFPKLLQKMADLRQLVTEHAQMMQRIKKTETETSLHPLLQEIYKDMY
Procedure, shortened: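 Transient HepG2 transfection (multiple GAL4-UAS RTUs, chimeric receptor-Gal4); 24 h dosing; total RNA → oligo(dT) RT → PCR → 6-FAM primer extension → HpaI cut → CE. Positive direction vs DMSO.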

[18] = BSK_3C_VCAM1: BioMAP Diversity Plus: 3C Assay for Vascular cell adhesion molecule 1 (VCAM1) Biomarker Activity (AID 2282999); details: BioMAP 3C HUVEC, VCAM1 ELISA, cytokine-stimulated; actives raise or lower the signal
Procedure, shortened: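 Activity fitted in both directions relative to DMSO, with ELISA measurement of the surface marker on primary HUVEC (3C) at 24 h post-treatment; parallel SRB staining (0.1% SRB, TCA-fixed, 560 nm) flagged overt cytotoxicity.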

[19] = BSK_4H_Eotaxin3: BioMAP Diversity Plus: 4H Assay for Eotaxin 3 Biomarker Activity (AID 2283000); details: primary human endothelial cells (HUVEC); actives raise or lower the signal;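 also: CCL26 protein level quantified by ELISA in parallel with SRB cytotoxicity check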
Procedure, shortened: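 Readout is Eotaxin-3 (CCL26) level by ELISA in primary human umbilical vein endothelial cells harvested 24 h after chemical exposure; activity fitted in both directions against DMSO control.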

Measured: AC50

CC(=O)C=C(C)C
not listed: [13] | [14] | [15] | [16] | [17] | [18] | [19]
inactive: all other assays above

O=Cc1cccc(Oc2ccccc2)c1
not listed: [16] | [17] | [18] | [19]
inactive: all other assays above

ClC1=C(Cl)[C@]2(Cl)[C@@H]3[C@@H](Cl)[C@@H](Cl)C[C@@H]3[C@@]1(Cl)C2(Cl)Cl
inactive: [1] | [2] | [4] | [5] | [6] | [7] | [8] | [9] | [10] | [16]

OCC(O)CCl (stereo unspecified)
not listed: [2] | [11] | [12] | [13] | [14] | [15] | [18] | [19]
inactive: all other assays above

Cc1cc(Cl)ccc1O[C@H](C)C(=O)O
not listed: [2] | [5] | [12] | [13] | [14] | [15] | [18] | [19]
inactive: all other assays above

CC(C)(c1ccccc1)c1ccc(O)c(C(C)(C)c2ccccc2)c1
inactive: [1] | [3] | [4] | [7] | [16] | [17] | [12]
active: [5] 6.39 µM | [6] 8.31 µM | [8] 8.81 µM | [9] 7.97 µM | [10] 1.76 µM | [13] 11.7 µM | [14] 9.74 µM | [15] 11.1 µM

O=C1C(Cl)=C(Cl)C(=O)c2ccccc21
inactive: [1] | [3] | [4] | [6] | [8] | [10] | [16] | [11] | [12]
active: [9] 2.2 µM

CCOP(=O)(CN(CCO)CCO)OCC
not listed: [2] | [11] | [12] | [13] | [14] | [15] | [18] | [19]
inactive: all other assays above

CC(C#N)CCC#N (stereo unspecified)
not listed: [2] | [11] | [13] | [14] | [15] | [17] | [18] | [19]
inactive: all other assays above

CCNc1nc(NC(C)(C)C)nc(SC)n1
not listed: [2] | [11] | [12] | [17]
inactive: all other assays above
